# The supplement of paper PMC12340641
# Structures can show the parent of a compound that is named as a salt.
# Columns and labels:
# [1] = biological target: IKZF1 (dCK*-IKZF1 fusion in HEK293FT) (UniProt Q13422); experiment: inhibition of IKZF1 HTRF signal (DMSO = 0%, pomalidomide 10 uM = 100%); higher = lower IKZF1 protein level; conditions: compound concentration: 5 uM, overnight (~20 h)
# How it was run: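 Percent inhibition of IKZF1 signal was calculated per plate with vehicle and a reference degrader as anchors. The anchors were 0% for vehicle and 100% for the degrader, applied to background-subtracted 665/620 nm time-resolved FRET ratios from a commercial HTRF total-IKZF1 kit. Signal came from HEK293FT cells stably expressing an IKZF1 fusion, treated overnight at 37 °C with 5 μM compound in single wells of 384-well plates.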
# HEK293FT dCK*-only = experiment: relative growth in counter assay (no AraC = 100%, AraC + DMSO = 0%); higher = more growth rescue independent of IKZF1; conditions: compound concentration: 5 uM; AraC concentration: 0.3 uM; overnight pretreatment + 4 days AraC
# How it was run: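 Nuclei were counted by imaging after Hoechst 33342 staining on day 5, in HEK293FT cells (300/well, 384-well) expressing only an engineered kinase construct. Compound at 5 μM went in 2 h after seeding, followed after overnight at 37 °C by a nucleoside suicide substrate at 0.3 μM plus medium for 4 days. Per plate, wells lacking suicide substrate defined 100% and those with substrate plus vehicle defined 0%.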
# HEK293FT dCK*-IKZF1 = experiment: relative growth recovery (pomalidomide 10 uM = 100%, DMSO = 0%); higher = more growth rescue (IKZF1 fusion degradation); conditions: compound concentration: 5 uM; AraC concentration: 0.3 uM; overnight pretreatment + 4 days AraC
# How it was run: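 Means of duplicates from different days are given for growth recovery, normalised per plate against a reference degrader and vehicle. The reference degrader set the 100% level and vehicle the 0% level. HEK293FT cells stably expressing a deoxycytidine kinase–IKZF1 fusion (300/well, 384-well) received 5 μM compound 2 h after seeding and, after overnight at 37 °C, 0.3 μM of a nucleoside suicide substrate plus medium for 4 days. Nuclei stained with Hoechst 33342 were then counted by whole-well imaging on day 5.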
# Sequence of IKZF1 (dCK*-IKZF1 fusion in HEK293FT) (Q13422 whole entry, looked up, the tested form may be a part): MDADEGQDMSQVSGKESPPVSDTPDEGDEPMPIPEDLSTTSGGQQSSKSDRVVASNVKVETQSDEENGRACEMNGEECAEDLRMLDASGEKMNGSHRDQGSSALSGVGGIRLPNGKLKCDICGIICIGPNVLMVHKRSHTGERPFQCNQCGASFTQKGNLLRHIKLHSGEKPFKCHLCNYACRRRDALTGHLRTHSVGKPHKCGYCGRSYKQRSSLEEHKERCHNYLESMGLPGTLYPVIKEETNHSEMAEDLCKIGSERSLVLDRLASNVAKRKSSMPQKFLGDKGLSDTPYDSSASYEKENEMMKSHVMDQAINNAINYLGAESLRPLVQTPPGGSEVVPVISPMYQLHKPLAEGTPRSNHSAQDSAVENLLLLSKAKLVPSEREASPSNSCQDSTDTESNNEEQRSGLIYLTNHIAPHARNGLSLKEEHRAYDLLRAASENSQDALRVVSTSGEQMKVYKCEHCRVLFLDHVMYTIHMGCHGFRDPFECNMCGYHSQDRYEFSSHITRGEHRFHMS
smiles,measurement,setting,value
O=c1[nH]nc(Sc2ncc([N+](=O)[O-])s2)n1-c1ccc2c(c1)OCCO2,inhibition of IKZF1 HTRF signal,[1],-27.9%
same,relative growth in counter assay,HEK293FT dCK*-only,-34.9%
same,relative growth recovery,HEK293FT dCK*-IKZF1,-12.8%
Oc1cc(O)cc(/C=C/c2ccc(O)c(O)c2)c1 [piceatannol],inhibition of IKZF1 HTRF signal,[1],6.73%
same,relative growth in counter assay,HEK293FT dCK*-only,-9.71%
same,relative growth recovery,HEK293FT dCK*-IKZF1,-2.98%
CO[C@H]1/C=C/O[C@@]2(C)Oc3c(C)c(O)c4c(O)c(c(C=NN5CCN(C)CC5)c(O)c4c3C2=O)NC(=O)C(C)=CC=CC(C)[C@@H](O)[C@@H](C)[C@H](O)[C@H](C)[C@@H](OC(C)=O)[C@H]1C (some centres not stated) [Rifampin (Rifampicin)],inhibition of IKZF1 HTRF signal,[1],-102%
same,relative growth in counter assay,HEK293FT dCK*-only,-0.8%
same,relative growth recovery,HEK293FT dCK*-IKZF1,-2.73%
Fc1ccc(C(c2ccc(F)cc2)N2CCN(C/C=C/c3ccccc3)CC2)cc1 [flunarizine],inhibition of IKZF1 HTRF signal,[1],-47%
same,relative growth in counter assay,HEK293FT dCK*-only,1.76%
same,relative growth recovery,HEK293FT dCK*-IKZF1,-0.165%
CC(C)(N)c1nc(-c2ccc(OC(F)(F)F)cc2)c[nH]1,inhibition of IKZF1 HTRF signal,[1],-29.8%
same,relative growth in counter assay,HEK293FT dCK*-only,5.76%
same,relative growth recovery,HEK293FT dCK*-IKZF1,-3.6%
CC[C@]1(O)C[C@H]2CN(CCc3c([nH]c4ccccc34)[C@@](C(=O)OC)(c3cc4c(cc3OC)N(C)[C@H]3[C@@](O)(C(N)=O)[C@H](O)[C@]5(CC)C=CCN6CC[C@]43[C@@H]65)C2)C1 [Vindesine Sulfate],inhibition of IKZF1 HTRF signal,[1],-14%
same,relative growth in counter assay,HEK293FT dCK*-only,-34.3%
same,relative growth recovery,HEK293FT dCK*-IKZF1,-11.6%
CC(=O)Oc1ccccc1C(=O)Nc1ncc([N+](=O)[O-])s1,inhibition of IKZF1 HTRF signal,[1],22.3%
same,relative growth in counter assay,HEK293FT dCK*-only,-5.9%
same,relative growth recovery,HEK293FT dCK*-IKZF1,0.37%
Cc1cc2nc3ccc(N(C)C)cc3[s+]c2cc1N,inhibition of IKZF1 HTRF signal,[1],-22.7%
same,relative growth in counter assay,HEK293FT dCK*-only,-34.5%
same,relative growth recovery,HEK293FT dCK*-IKZF1,-13.5%
O=C1Nc2ccccc2/C1=C1/Nc2ccccc2/C1=N\O [indirubin-3-monoxime],inhibition of IKZF1 HTRF signal,[1],-16.5%
same,relative growth in counter assay,HEK293FT dCK*-only,4.61%
same,relative growth recovery,HEK293FT dCK*-IKZF1,1.19%
